Results taken from PubChem BioAssay AID2685 (National Center for Advancing Translational Sciences (NCATS), 2010).
About 2,100 (0.66%) of roughly 320,000 compounds were called active. About 53% were inconclusive and are not listed. Calls follow the shape of the dose curve; as a rule, active = well fitted inhibition curve with a large enough effect in the signal ratio, with a control signal flat (not every such curve was filed as active); inconclusive = small, poorly fitted or top-dose-only effect, or effect the other way, or a change in a side signal; inactive = flat fitted curve, though single readings scatter; the % refers to the signal ratio. Only a selection was taken, and actives are over-represented in it overall.

Experiment: qHTS Assay for Lipid Storage Modulators in Drosophila S3 Cells;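 as to cell number change: cells counted by Cell Tracker Red CMTPX staining in the red channel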
Details: BODIPY lipid droplet fluorescence, 18-24 h, cells fed with added oleic acid; cell number change: measured here: cell count max response; series mostly up to 46.1 µM
Summary of the method: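 Drosophila S3 cells loaded with oleic acid (400 uM, as added) and compounds at several concentrations; lipid droplets imaged by 488-nm laser-scanning cytometry, 500–530 nm intensity and object ratio to cell channel. Percent activity normalized to 20 uM Triacsin C.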
Potency is read from the fitted curve at half-maximal effect.

| Compound | Potency | cell number change [%] |
| --- | --- | --- |
| O=C(COC(=O)c1nc(Cl)c(Cl)c(Cl)c1Cl)NCc1ccccc1 | inactive | -8.84 |
| Cc1ccccc1OC(=O)CCC(=O)OCCCC(F)(F)C(F)(F)F | 29.1 µM (active) | 10.2 |
| CCCn1c(-c2ccccc2)nc2c(=O)n(C)c(=O)[nH]c21 | inactive | -15.6 |
| CCOC(=O)Cc1cc(=O)n2[nH]c(C)c(-c3ccc(Cl)cc3)c2n1 | inactive | -27.5 |
| Cc1c(NC(=O)/C=C/c2ccc(S(=O)(=O)N3CCOCC3)cc2)c(=O)n(-c2ccccc2)n1C | inactive | 8.27 |
| CC1(C)COCN1C(=O)c1ccc(C#N)cc1 | inactive | 5.63 |
| COc1ccccc1/C=c1\sc2nc(-c3ccccc3OC)nn2c1=O | inactive | -6.9 |
| Cc1cc(C(=O)N2CCCC(C(=O)c3ccc4ccccc4c3)C2)n(C)n1 (centres undefined) | 25.9 µM (active) | -14.9 |
| COc1ccc(C(=O)N2CCCC2)cc1S(=O)(=O)N1CCOCC1 | 7.31 µM (active) | 9.79 |
| Cn1c2ccc(Br)cc2c2nnc(SCC(=O)O)nc21 | inactive | – |
| O=C(Nc1cccc(F)c1)NC1CCCCC1 | inactive | -7.64 |
| CCOc1ccc(C(C)=O)cc1CN1C(=O)NC2(CCCCCC2)C1=O | 0.13 µM (active) | 3.15 |
| COc1ccc(-c2ccc3c(c2)S(=O)(=O)c2cccc(C(=O)O)c2C3=O)cc1OC | inactive | 0.722 |
| COc1cc(S(=O)(=O)NCc2ccccn2)c(OC)cc1Cl | inactive | 4.19 |
| COC(=O)c1cccc(NC(=S)N2CCN(c3ccccc3F)CC2)c1 | inactive | 12.8 |
| Cc1ccc(S(=O)(=O)N(C)C)cc1NC(=O)COC(=O)c1ccc(Cl)cc1 | inactive | – |
| COc1cccc(CN2CC(C(=O)N3CCOCC3)CCC2=O)c1 (centres undefined) | inactive | -3.29 |
| CCN1CCN(CC(=O)Nc2ccc(N(C)C)cc2)CC1 | inactive | 14.8 |
| Cc1cccc([C@@H]2[C@@H]3C(=O)N(Cc4ccccc4)C(=O)[C@@H]3[C@]3(Cc4ccccc4)C(=O)N(c4ccc(C(F)(F)F)cc4)C(=O)N23)c1 | inactive | 5.02 |

| Compound | Potency | cell number change [%] |
| --- | --- | --- |
| Cc1ccc(S(=O)(=O)CC(=O)Nc2nc(C(C)(C)C)cs2)cc1 | inactive | 18.4 |
| CC1=N/C(=C/c2ccco2)C(=O)O1 | inactive | -0.878 |
| COc1ccc2c(c1)C(C)=CC(C)(C)N2S(=O)(=O)c1ccc(C)cc1 | inactive | 5.92 |
| COc1ccc(CC(=O)NCC2CCCN(Cc3ccccc3Cl)C2)cc1 (centres undefined) | inactive | -2.61 |
| CC(C(=O)N1CCCC1)N(c1ccccc1)S(C)(=O)=O (centres undefined) | inactive | -11.5 |
| Cn1c(N)c(C(=O)COC(=O)c2ccc(Cl)c(S(=O)(=O)N3CCCC3)c2)c(=O)n(C)c1=O | inactive | 1.25 |
| CC1CN(S(=O)(=O)c2cccc(C(=O)Nc3ccccc3N3CCOCC3)c2)CC(C)O1 (centres undefined) | inactive | -20.3 |
| COc1ccc(S(=O)(=O)Nc2c(NC3CCCCC3)c3ccccc3oc2=O)cc1Cl | inactive | -20.1 |
| COc1ccccc1CNC(=O)CCn1c(=O)[nH]c2ccsc2c1=O | inactive | -12.6 |
| CC(=O)Nc1ccc(S(=O)(=O)N2CCCC2)cc1 | inactive | 12.4 |
| O=C(c1ccccc1Br)N1CCCC(c2nc(-c3cccs3)no2)C1 (centres undefined) | inactive | – |
| Cc1ccc(S(=O)(=O)NC(C)c2ccccc2)cc1[N+](=O)[O-] (centres undefined) | inactive | -16.5 |
| COc1ccc(CC(=O)Nc2cccc3c2CCCC3)cc1 | inactive | -12.6 |
| CC1(C)OC(=O)CC1C(=O)NCc1ccccc1 (centres undefined) | 1.84 µM (active) | 7.5 |
| COC(=O)C1CCN(C(=O)c2ccc(Cl)c(S(=O)(=O)NCc3cccnc3)c2)CC1 | inactive | 20.6 |
| O=C(NC1CCS(=O)(=O)C1)c1cccc(Br)c1 (centres undefined) | inactive | -19.9 |
| Cc1ccc(NC2CCCN(C(=O)c3cnc4ccccn4c3=O)C2)cc1C (centres undefined) | inactive | 10.1 |
| COc1cccc(/C=C2\SC(=S)N(CCC(=O)N3CCCCC3CCO)C2=O)c1 (centres undefined) | 8.2 µM (active) | -19.7 |
| Cc1cccc(N2CCN(S(=O)(=O)c3c(C)noc3/C=C/N(C)C)CC2)c1C | inactive | 12.9 |

| Compound | Potency | cell number change [%] |
| --- | --- | --- |
| CCCNC(=O)Cn1cnc2sc(C(=O)N3CCN(Cc4ccc5c(c4)OCO5)CC3)c(C)c2c1=O | inactive | 8.92 |
| COc1cccc(-c2nc3c(c(SCC(=O)N4CCOCC4)n2)Cc2c(CO)cnc(C)c2O3)c1 | 0.651 µM (active) | – |
| O=[N+]([O-])c1cc(N=Nc2ccc3ccccc3c2)ccc1O | inactive | -8.5 |
| Cc1cccc(NC(=S)NCCc2ccc(S(N)(=O)=O)cc2)c1C | inactive | -9.26 |
| COc1ccc(N2CCn3c2nc2c3c(=O)n(CCN3CCOCC3)c(=O)n2C)cc1 | inactive | -1.98 |
| COc1cc(C(c2c(C)[nH][nH]c2=O)c2c(C)[nH][nH]c2=O)ccc1OS(=O)(=O)c1ccccc1 | inactive | -3.94 |
| Cc1ccc(N2C(=O)C(Cl)=C(N3CCOCC3)C2=O)c(C)c1 | inactive | -6.56 |
| Cc1ccccc1-c1nnc(SCC(=O)N2CCCC2)o1 | inactive | 9.17 |
| Cc1ccc(S(=O)(=O)CCC(=O)Nc2nc(-c3cccnc3)cs2)cc1 | 13 µM (active) | -24.9 |
| C=Cn1cc[n+](CC(=O)c2ccc(Br)s2)c1 | inactive | -18.1 |
| COc1ccccc1NC(=O)Nc1ccc(Br)cn1 | inactive | -23.3 |
| CCCNc1c(NS(=O)(=O)c2ccc(C)c(C)c2)c(=O)oc2ccccc12 | 0.291 µM (active) | -4.13 |
| CCNc1oc(/C=C/c2ccc(OCC)cc2)nc1C#N | inactive | -11.4 |
| C=CCn1c(SC(C)CC)nc(O)cc1=O (centres undefined) | inactive | – |
| CCOc1ccc(C(C(=O)NCC2CCCO2)N(Cc2cccs2)C(=O)c2snc(C(N)=O)c2N)cc1 (centres undefined) | 1.64 µM (active) | 15 |
| CC(C)(C)c1ccc(C(=O)NCC(=O)N2CCCCCC2)cc1 | inactive | 5.65 |
| O=C(c1ccc(-c2ccccc2)c(F)c1)C1CCCN(CCCn2cccn2)C1 (centres undefined) | inactive | 2.71 |
| COc1ccc(CN(C)S(=O)(=O)c2nnc(NC(=O)c3ccccc3OC)s2)cc1OC | inactive | -3.88 |
| CC1(C)CC(CC(=O)O)CC(C)(C)N1 | inactive | 0.961 |
